Data: PMC5540273 (PLoS ONE, 2017)

Tests used:
Conditions in all cases: concentration: 1 μM, replicates: in singlicate; n = 1
[1] = test system: RPS6KA4(Kin.Dom.1-N-terminal)
[2] = test system: RPS6KA4(Kin.Dom.2-C-terminal)
[3] = test system: RPS6KA5(Kin.Dom.1-N-terminal)
[4] = test system: RPS6KA5(Kin.Dom.2-C-terminal)
[5] = test system: T1, RSK1(Kin.Dom.1-N-terminal)
T1 construct: gene RPS6KA1

[6] = test system: T2, RSK1(Kin.Dom.2-C-terminal)
T2 construct: gene RPS6KA1

[7] = test system: T3, RSK2(Kin.Dom.1-N-terminal)
T3 construct: gene RPS6KA3

[8] = test system: T4, RSK2(Kin.Dom.2-C-terminal)
T4 construct: gene RPS6KA3

[9] = test system: T5, RSK3(Kin.Dom.1-N-terminal)
T5 construct: gene RPS6KA2

[10] = test system: T6, RSK3(Kin.Dom.2-C-terminal)
T6 construct: gene RPS6KA2

[11] = test system: T7, RSK4(Kin.Dom.1-N-terminal)
T7 construct: gene RPS6KA6

[12] = test system: T8, RSK4(Kin.Dom.2-C-terminal)
T8 construct: gene RPS6KA6

S6K1 = test system: S6K1
SBK1 = test system: SBK1
SGK2 = test system: SGK2
SGK3 = test system: SGK3
SGK = test system: SGK
SIK2 = test system: SIK2
SIK = test system: SIK
SLK = test system: SLK
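Further: KINOMEscan kinase panel screen.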

Compound | %Inh [1] [%] | %Inh [2] [%] | %Inh [3] [%] | %Inh [4] [%] | %Inh [5] [%] | %Inh [6] [%] | %Inh [7] [%] | %Inh [8] [%] | %Inh [9] [%] | %Inh [10] [%] | %Inh [11] [%] | %Inh [12] [%] | %Inh (S6K1) [%] | %Inh (SBK1) [%] | %Inh (SGK2) [%] | %Inh (SGK3) [%] | %Inh (SGK) [%] | %Inh (SIK2) [%] | %Inh (SIK) [%] | %Inh (SLK) [%]
CC(=O)Nc1nc2cnc(Nc3cc(NC(=O)c4cccc(C5(C#N)CC5)c4Cl)ccc3C)nc2s1 | 0 | 0 | 14 | 5 | 0 | 25 | 0 | 0 | 0 | 10 | 0 | 18 | 14 | 0 | 0 | 0 | 0 | 6 | 29 | 23
COc1ccc(-c2coc3ccc(-c4nnc(SCc5ccc(OC)c(C(F)(F)F)c5)o4)cc23)cc1 | 9 | 15 | 0 | 0 | 1 | 17 | 14 | 19 | 16 | 19 | 25 | 16 | 0 | 0 | 6 | 28 | 0 | 21 | 10 | 9
Cc1occc1-c1ncc(OC[C@@H](N)Cc2c[nH]c3ccccc23)cc1-c1ccc2[nH]nc(C)c2c1.O=C(O)C(F)(F)F [GSK682037] | 8 | 0 | 49 | 0 | 7 | 0 | 79 | 0 | 22 | 0 | 61 | 0 | 56 | 19 | 0 | 20 | 0 | 65 | 54 | 95.2
COc1cc(Nc2ncc3c(C)nc(-c4cc5ccccc5[nH]4)n3n2)cc(OC)c1OC [GW869516] | 44 | 0 | 0 | 7 | 91.7 | 0 | 49 | 32 | 66 | 0 | 7 | 3 | 0 | 0 | 0 | 1 | 0 | 29 | 20 | 63
COc1cccc(-c2ccc3c(NC(=O)C4CC4)n[nH]c3n2)c1 [SB-710903] | 2 | 0 | 20 | 12 | 20 | 0 | 0 | 22 | 6 | 1 | 5 | 21 | 8 | 0 | 5 | 2 | 19 | 0 | 0 | 30
Fc1ccc(-c2ncn(C3CCNCC3)c2-c2ccnc(Oc3ccc(-c4ccccc4)cc3)n2)cc1 [SB-245391] | 12 | 0 | 0 | 6 | 27 | 0 | 34 | 41 | 0 | 0 | 18 | 9 | 11 | 52 | 18 | 12 | 12 | 4 | 12 | 0
COc1cc2c(cc1OCCN1CCNCC1)ncc1c3ccc(C#N)cc3[nH]c21 | 0 | 20 | 0 | 38 | 13 | 12 | 54 | 0 | 16 | 0 | 73 | 7 | 52 | 63 | 46 | 34 | 67 | 79 | 18 | 23
Oc1cc(Nc2ccnc3cc(I)ccc23)ccc1F [GW552771] | 0 | 0 | 5 | 0 | 0 | 29 | 13 | 26 | 0 | 0 | 7 | 87 | 35 | 8 | 2 | 1 | 19 | 57 | 29 | 16
CN(C)Cc1ccc(-c2ccc3c(Nc4ccc(Oc5ccccn5)cc4)ccnc3c2)o1 [GW567148] | 2 | 0 | 4 | 0 | 0 | 0 | 1 | 0 | 0 | 0 | 17 | 0 | 5 | 8 | 0 | 0 | 0 | 79 | 99.2 | 31
